Laboratory results: PubChem BioAssay AID488969 (Vanderbilt High Throughput Screening Facility, 2010)
Over roughly 110,000 compounds, “z-score” has its median near -0.1; the highest 2% begin near 2. This is one part of a sample in which the highest values are shown more often than they occur. Activity calls are given as the source filed them.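 Rule for the calls: active = z-score in the third read window above 3 or below -3; inactive = the rest.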

target: Metabotropic glutamate receptor 8 (Rattus norvegicus) (UniProt P70579); test: rat mGluR8 modulators via GIRK flux, primary screen, cell-based, thallium flux, HTS (AID 488969); settings: HEK293 rat mGluR8, GIRK (G protein-gated inwardly rectifying potassium channel) thallium flux, FluoZin2; at 10 µM; stronger effect = higher value; submaximal glutamate (EC20) added with thallium
Sequence (P70579 whole entry, looked up): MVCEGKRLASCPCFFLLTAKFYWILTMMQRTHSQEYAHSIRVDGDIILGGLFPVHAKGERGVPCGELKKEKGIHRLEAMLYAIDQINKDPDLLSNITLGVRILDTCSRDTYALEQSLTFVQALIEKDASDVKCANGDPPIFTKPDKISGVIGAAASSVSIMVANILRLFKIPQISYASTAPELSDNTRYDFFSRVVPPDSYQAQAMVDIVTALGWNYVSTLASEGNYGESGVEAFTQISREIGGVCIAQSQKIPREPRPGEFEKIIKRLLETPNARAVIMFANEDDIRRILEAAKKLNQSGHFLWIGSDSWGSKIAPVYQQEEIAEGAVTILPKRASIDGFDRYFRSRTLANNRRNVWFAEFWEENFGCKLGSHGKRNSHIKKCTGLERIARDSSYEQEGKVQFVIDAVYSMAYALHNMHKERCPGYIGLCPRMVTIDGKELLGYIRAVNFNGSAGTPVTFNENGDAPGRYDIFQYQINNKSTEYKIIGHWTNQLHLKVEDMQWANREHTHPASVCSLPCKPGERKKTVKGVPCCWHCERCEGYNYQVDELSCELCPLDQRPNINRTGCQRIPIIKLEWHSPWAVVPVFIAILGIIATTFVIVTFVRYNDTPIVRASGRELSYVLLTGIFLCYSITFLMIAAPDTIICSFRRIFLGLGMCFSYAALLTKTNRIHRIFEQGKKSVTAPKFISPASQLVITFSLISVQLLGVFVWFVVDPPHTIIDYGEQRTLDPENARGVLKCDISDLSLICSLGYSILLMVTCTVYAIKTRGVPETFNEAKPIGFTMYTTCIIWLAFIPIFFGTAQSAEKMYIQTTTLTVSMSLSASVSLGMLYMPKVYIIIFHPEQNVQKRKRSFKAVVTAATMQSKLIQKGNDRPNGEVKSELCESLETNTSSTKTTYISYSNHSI

SMILES	z-score
CCOC12CC(C)(C)CC(C)(CC3=C1C(=O)CC(C)(C)C3)C2 (stereo unspecified)	2.32
CCOC(=O)c1cc(OC(=O)c2cccnc2)n(-c2ccccc2)n1	-0.265
CCOc1ccccc1C(=O)N(Cc1ccco1)C1CCS(=O)(=O)C1 (stereo unspecified)	0.0514
CC(=O)NS(=O)(=O)c1ccc(NC(=O)COc2ccc(C(=O)c3ccccc3)cc2)cc1	0.359
Cc1cc(NS(=O)(=O)c2ccc(NC(=S)NC(=O)c3ccccc3)cc2)no1	2.22
O=C(COC(=O)c1cccs1)c1ccc2c(c1)OCCO2	-0.579
N=c1sccn1CC(=O)Nc1ccc(Cl)c(S(=O)(=O)N2CCOCC2)c1	0.131
COc1ccc(NC(=O)CSc2nc3ccccc3c(=O)n2CCCN2CCCCC2)c(OC)c1	3.69 (active)
O=C(NC(=S)Nc1ccc(N2CCOCC2)c(Cl)c1)c1cncc(Br)c1	7.69 (active)
CCCCN(C)CCNC(=O)Cn1ncc2c(=O)oc3ccc(C)cc3c21	-0.464
O=C(CCC(=O)OCC(=O)c1cccc([N+](=O)[O-])c1)Nc1ccccc1Cl	0.0825
COc1ccc(OC)c(/C(O)=C/C(=O)C(=O)Nc2cc(C)cc(C)c2)c1	0.571
CCN(CC)CCNC(=O)C12CC3CC(C)(CC(C)(C3)C1)C2	0.873
COc1ccccc1C(=O)N/C(=C\c1ccc2c(c1)OCO2)C(=O)NCCc1nc2ccccc2[nH]1	-1.09
COc1ccc2cnn(Cc3ccccc3)c(=O)c2c1OC	0.037
COc1ccc(CC(=O)NCCc2ccc(S(N)(=O)=O)cc2)cc1	0.445
O=C(CC12CC3CC(CC(C3)C1)C2)NCC(=O)N1CCCC1	0.463
CC12CCC(C(=O)N(CC(O)CN3CCCCCC3)C1=O)C2(C)C (stereo unspecified)	0.13
CC1(C)NC(=O)N(CC(O)CNC23CC4CC(CC(C4)C2)C3)C1=O (stereo unspecified)	0.426
O=C(NCCc1ccccc1F)/C(=C/c1cccnc1)NC(=O)c1ccccc1	0.0991
CC1CCc2c(sc(NC(=O)C(=O)NCc3ccco3)c2C#N)C1 (stereo unspecified)	11.4 (active)
CCOc1ccc(C2NC(=O)c3n[nH]c(C)c32)cc1 (stereo unspecified)	0.931
O=C(N/N=C\c1ccc(Sc2ccccn2)o1)c1cccc(Br)c1	1.77
CC12CC3(C)CC(C)(C1)CC(C(=O)NC(=S)N1CCOCC1)(C2)C3	8.61 (active)

SMILES	z-score
CCOCCCNC(=O)Cc1c(C(=O)O)[nH]c2ccc(Cl)cc12	0.12
CC12CC3CC(C)(C1)CC(C(=O)NC(=S)N1CCOCC1)(C3)C2	3.1 (active)
CC1(C)C(C#N)=C(N)OC2=C1C(=O)CCC2	0.297
CC(=O)NC12CC3CC(CC(CC(=O)O)(C3)C1)C2	0.634
C=CCNCc1cccn1-c1sc2c(c1C#N)CCCC2	2.43
O=C(CSc1ncccn1)N/N=C/c1cccc([N+](=O)[O-])c1	1.35
CC(/C=N/NC(=O)c1ccncc1)=C\c1ccccc1	0.474
C=CCc1ccccc1OCC(O)CN1CCN(c2ccccc2F)CC1 (stereo unspecified)	0.0351
COc1ccc(S(=O)(=O)N2CCC(C(=O)N3CCN(c4ccccc4OC)CC3)CC2)cc1	-0.274
COC(=O)c1ccc(C)c(NC(=O)Cc2coc3cc(OC)ccc23)c1	0.022
CC1(C)Cc2ccccc2C(=O)N1	0.0959
COC(=O)C1=C(C)N(CC(C)C)C(=O)/C1=C\c1cccs1	-0.236
COC1(c2ccccc2)NC(=S)NN=C1c1ccccc1 (stereo unspecified)	0.721
N#Cc1cccc(NC(=O)Nc2cccs2)c1	2.55
Cc1cc(C)c(Cn2cnc(-c3ccc([N+](=O)[O-])cc3)c2)c(C)c1	-0.0263
CCCCC(=O)Nc1ccc(C(=O)Nc2nnc(COC)s2)cc1	-0.311
CCOC(=O)c1c(NS(=O)(=O)c2cccc(OC)c2)sc2c1CCC2	16.9 (active)
COc1cccc2sc(Nc3nc(-c4cc5ccccc5oc4=O)cs3)nc12	0.111
Cc1ccc(NC(=O)N2CCC(C(=O)NCc3ccccc3)CC2)cc1	-0.545
CC1(C)CC(=O)C2=C(C1)OC1=C(C(=O)CC(C)(C)C1)C2(C)C	-0.182
COc1cc(SC#N)ccc1N=Cc1c(C)[nH]n(-c2ccc(C)cc2)c1=O	0.469
O=c1[nH]c2cccnc2n1Cc1ccccc1	-0.166
COc1ccc(Cc2nnc(N)s2)cc1	-0.0129
COc1cccc(-c2nnc(NC(=O)c3ccc(S(=O)(=O)N(CC(C)C)CC(C)C)cc3)o2)c1	-0.14

SMILES	z-score
COc1ccc(C(=O)NC(=S)NNC(=O)CCc2ccccc2)cc1	3.38 (active)
Cc1nc(C)c(C(=O)Nc2cccc(Cl)c2)o1	0.108
CCn1nc(C(=O)OCC(=O)c2ccc3c(c2)OCCO3)c2ccccc2c1=O	-0.721
FC(F)(F)c1cnc(NNC(=S)Nc2ccc(Cl)cc2)c(Cl)c1	6.35 (active)
O=C(NCC(=O)N(Cc1ccco1)C(C(=O)NC1CCCC1)c1cccnc1)c1ccco1 (stereo unspecified)	2.19
CC(=O)C1=C(C)NC(SCC(=O)c2ccccc2)=C(C#N)C1c1ccco1 (stereo unspecified)	-1.16
CC1(C(=O)N2CC3(CC(c4ccccc4)=NO3)C[C@H]2C(=O)NCC(N)=O)CC1 (stereo partly specified)	-0.0396
CCOC(=O)Nc1sc2c(c1C#N)CCCC2	0.504
COc1cc(N)ccc1NC(=O)c1cccs1	-0.15
CSc1nc(Cc2ccc(Cl)cc2)nc2ccccc12	0.221
CC(C)OC(=O)CC12CN3CN(C1)CC(CC(=O)OC(C)C)(C3)C2=O	3.43 (active)
Cc1cccc(C(=O)NNC(=O)c2ccccc2)c1	-0.0133
O=C(NC(=S)Nc1ccc(S(=O)(=O)N2CCCCCC2)cc1)c1cccs1	-0.208
CCC(CC)C(=O)Nc1ccc(Nc2ccccc2)cc1	-0.165
CCOc1cc(C2C(C#N)=C(N)OC(C)=C2C(C)=O)cc(Br)c1O (stereo unspecified)	-1.08
O=C(CSc1n[nH]c(-c2cccnc2)n1)Nc1ccccc1	-0.272
Cc1ccc(NC(=O)c2ccc3c(c2)N(CC(=O)N2CCCCC2)C(=O)C(C)(C)O3)cc1	-0.4
CC(C)c1nc(NCCN2CCOCC2)c(C#N)c2c1COC(C)(C)C2	-0.502
CCOC(=O)C(NC(=O)NCc1ccc(OC)cc1)(OCC)C(F)(F)F (stereo unspecified)	-0.306
CCCC(=O)C1=C(O)C(C(=O)OC)C(C)(C)CC1=NC(C)(C)C (stereo unspecified)	-0.418
Clc1ccc(OCc2cc(-c3ccccc3)no2)cc1Cl	-0.0469
COc1cc(C2NC(=O)NC(C)=C2C(=O)NCc2ccccc2)c(Cl)cc1O (stereo unspecified)	0.0361
CCSc1ncnc2sc(C)c(C)c12	-0.112
